Here are results for eight compounds from PubChem BioAssay (Tox21).

The nature of assay [1]: Nuclear factor erythroid 2-related factor 2/antioxidant responsive element (Nrf2/ARE) small molecule agonists: qHTS cell viability counter screen in human keratinocytes (AID 1919968; active means well fitted curve in the direction sought with a large enough effect in the repeat runs; an effect the other way counts as inactive or inconclusive; further: nearly all actives have a fitted effect of over 55% in size). An outline of the steps: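 KeratinoSens HaCaT cells, 1,500/well, preincubated 5 h, then exposed to compounds in DMSO for 23 h at 37 C/5% CO2. Viability read as CellTiter-Fluor fluorescence after 1 h, in the same wells as the ARE-luciferase read.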
Background: Quantitative high-throughput screening tests each substance at several concentrations.

Assay [2] can be described thus: Nuclear factor erythroid 2-related factor 2/antioxidant responsive element (Nrf2/ARE) small molecule agonists: luciferase reporter gene qHTS assay in human keratinocytes (AID 1919969). Further: nearly all actives have a fitted effect of over 35% in size. Further: potency means the concentration at half of the fitted maximal effect. For orientation: In a reporter assay the amount or activity of a reporter protein is the signal.
In assay [3] the target is Gonadotropin-releasing hormone receptor (Homo sapiens) (UniProt P30968). As to the kind of experiment: Human gonadotropin-releasing hormone receptor (GnRHR) small molecule agonists, calcium flux assay in GnRHR-HEK293 cells (AID 1920063). Further: nearly all actives have a fitted effect of over 35% in size. In a few lines: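 HEK293 cells stably expressing human GnRHR were dye-loaded for 1 h at 37 C. Compound was added in agonist mode and fluorescence (Ex/Em 480/540) recorded kinetically for 3 min. Fifteen concentrations, triplicates.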

Assay [4] has as its target KiSS-1 receptor (Homo sapiens) (UniProt Q969F8). The assay can be described thus: Human kisspeptin (KISS1R) small molecule agonists, calcium flux assay in KISS1R-HEK293 cells (AID 1920064; active means well fitted curve in the direction sought with a large enough effect in the repeat runs; an effect the other way counts as inactive or inconclusive). An outline of the steps: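 HEK293 cells stably expressing human KISS1R were loaded with calcium dye for 1 h at 37 C, then given compound; fluorescence (Ex/Em 480/540) was read kinetically for 3 min. Fifteen concentrations, triplicate.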

A short description of assay [5]: G protein-coupled receptor (GPCR) small molecule agonists, calcium flux assay: HEK293 wild type cell line counter screen (AID 1920065). An outline of the steps: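 Wild-type HEK293 cells plated 18 h, loaded with calcium dye 1 h at 37 C, then compounds added in agonist mode (ATP as positive control). Kinetic fluorescence Ex/Em 480/540 recorded 3 min at 1 sec intervals; 15 concentrations, triplicate.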

The nature of assay [6]: p53 small molecule agonists, cell-based qHTS assay with human liver microsomes: qHTS cell viability counter screen (AID 1963579). Further: nearly all actives have a fitted effect of over 45% in size. In a few lines:
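Tox21 library compounds, delivered from DMSO stocks, were tested on p53RE-bla cells together with 0.5 mg/mL human liver microsomes and 0.5 mg/mL NADPH (final) over 16 h at 37 C; CellTiter-Glo luminescence served as the cytotoxicity measure.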

A short description of assay [7]: p53 small molecule agonists, cell-based qHTS assay with rat liver microsomes: qHTS cell viability counter screen (AID 1963580). Further: nearly all actives have a fitted effect of over 45% in size. In a few lines:
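Intracellular ATP, by CellTiter-Glo luminescence, defines viability. HCT-116 p53RE-bla cells, 4,000 per well, were compound-treated in the presence of rat liver microsomes and NADPH for 16 h at 37 C.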

A short description of assay [8]: p53 small molecule agonists, cell-based qHTS assay: qHTS cell viability counter screen (AID 1963581). Further: nearly all actives have a fitted effect of over 45% in size. An outline of the steps:
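p53RE-bla HCT-116 cells, compounds added 5 h after plating and incubated 16 h at 37 C. Cytotoxicity measured in the same wells as intracellular ATP by CellTiter-Glo luminescence after 30 min at room temperature.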

A short description of assay [9]: p53 small molecule agonists, cell-based qHTS assay (AID 1963582; active means well fitted activation curve with a large enough effect in the signal ratio in the repeat runs, not every such curve was filed as active; the % refers to the signal ratio). In a few lines:
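p53RE-bla reporter cells, compounds added in DMSO after 5 h plating, incubated 16 h at 37 C. Beta-lactamase read via 2 h room-temperature LiveBLAzer B/G FRET substrate, fluorescence intensity.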

Assay [10] has as its target 5-hydroxytryptamine receptor 2A (Homo sapiens) (UniProt P28223). As to the kind of experiment: 5-hydroxytryptamine receptor 2A (HTR2A) small molecule antagonists, cell-based qHTS assay (AID 1963586). Further: nearly all actives have a fitted effect of over 45% in size. An outline of the steps: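 Antagonist-mode intracellular calcium assay: DOI (4 nM) added after 5 min compound pre-incubation at room temperature to dye-loaded HTR2A-CHO cells. Fluorescence followed for 3 min, sampled every second.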

The target is the same in assay [11]. The assay can be described thus: 5-hydroxytryptamine receptor 2A (HTR2A) small molecule agonists, cell-based qHTS assay (AID 1963587). Further: nearly all actives have a fitted effect of over 30% in size. In a few lines:
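Kinetic calcium-flux fluorescence (2 min, 1 sec intervals) after compound addition in agonist mode. HTR2A-CHO cells were cultured 18 h, then dye-loaded 1 h at 37 C.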

For assay [12], the target named is Muscarinic acetylcholine receptor M1 (Homo sapiens) (UniProt P11229). As to the kind of experiment: Cholinergic receptor muscarinic 1 (CHRM1) small molecule antagonists, cell-based qHTS assay (AID 1963588). Further: nearly all actives have a fitted effect of over 40% in size. Further: potency means the concentration at half of the fitted maximal effect. In a few lines: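 CHRM1-CHO calcium-flux assay, antagonist mode. Cells were seeded 18 h, dye-loaded 1 h at 37 C and given compound for 5 min at RT, then acetylcholine was added at 50nM. FDSS fluorescence was read 3 min; 15 concentrations, three runs.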

The target is the same in assay [13]. The assay can be described thus: Cholinergic receptor muscarinic 1 (CHRM1) small molecule agonists, cell-based qHTS assay (AID 1963589). Further: nearly all actives have a fitted effect of over 35% in size. In a few lines:
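CHO cells stably expressing human CHRM1 were loaded with calcium dye for 1 h at 37 C, then compound was added in agonist mode. Intracellular calcium fluorescence was followed kinetically at 1 s intervals. Fifteen concentrations were tested in three independent runs.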

Assay [14] can be described thus: cAMP Responsive Elements (CRE) small molecule agonists, cell-based qHTS assay (AID 1963590). In a few lines: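 CRE-bla HEK 293T cells, 2,000/well in DMEM with 10% dialyzed FBS and 25 mM HEPES, pre-incubated 18 h at 37 C, then exposed to compound 3 h at 37 C. Beta-lactamase reporter read with LiveBLAzer B/G FRET substrate after 2 h at room temperature.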
The nature of assay [15]: cAMP Responsive Elements (CRE) small molecule antagonists, cell-based qHTS assay (AID 1963591; active means well fitted inhibition curve with a large enough effect in the signal ratio in the repeat runs, not every such curve was filed as active; the % refers to the signal ratio). An outline of the steps:
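CRE-bla HEK293T cells plated 18 h, then given compound plus NKH477 at 0.25 uM final for 3 h at 37C. Beta-lactamase reporter read with LiveBLAzer B/G FRET substrate after 2 h at room temperature.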

For assay [16], the target named is Beta-2 adrenergic receptor (Homo sapiens) (UniProt P07550). As to the kind of experiment: Adrenergic beta2 receptor (ADRB2) small molecule antagonists, cell-based qHTS assay (AID 1963592). Further: series mostly up to about 92 µM; nearly all actives have a fitted effect of over 50% in size. An outline of the steps:
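Cells (CHO, stable ADRB2 overexpression) incubated 18-20hr at 37C; compounds added from DMSO; agonist mix (1nM isoproterenol, 100uM IBMX, 25uM Ro-20-1724) added; 0.5hr RT; d2-cAMP and anti-cAMP-cryptate added; 1hr RT; 665/615 nm read.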

In assay [17] the target is D(2) dopamine receptor (Homo sapiens) (UniProt P14416). As to the kind of experiment: Dopamine D2 receptor (DRD2) small molecule agonists, cell-based qHTS assay (AID 1963594). Further: nearly all actives have a fitted effect of over 35% in size. In a few lines:
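cAMP accumulation in DRD2-HEK293 cells measured by HTRF after 1 h detection; compounds added 10 min before NKH477 (200nM […]) forskolin-analogue stimulation, 30 min at room temperature, with Ro20-1724 present at 0.1 mM final.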

For assay [18] the target is unchanged. The assay can be described thus: Dopamine D2 receptor (DRD2) small molecule antagonists, cell-based qHTS assay (AID 1963595; active means well fitted inhibition curve with a large enough effect in the signal ratio in the repeat runs, with a control signal flat; the % refers to the signal ratio). An outline of the steps:
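HEK293 cells stably expressing DRD2 were preincubated with 0.1 mM Ro20-1724, then with compound for 10 min at room temperature. Cells were stimulated with 200 nM NKH477 plus 12 nM quinpirole for 30 min, and cAMP was read by HTRF.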

For assay [19], the target named is Beta-2 adrenergic receptor (Homo sapiens) (UniProt P07550). The assay can be described thus: Adrenergic beta2 receptor (ADRB2) small molecule agonists, cell-based qHTS assay (AID 1963593).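 Further: CHO cells stably overexpressing human ADRB2.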 An outline of the steps:
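CHO cells stably over-expressing ADRB2 were plated overnight at 37C, then dosed with compounds plus a stimulation mix containing 100uM IBMX and 25uM Ro-20-1724 for 0.5hr at room temperature. cAMP was measured by HTRF competition, 1hr.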

SMILES strings stand for the structures. Where “and” joins values, the source holds several entries; their conditions need not be identical. Equal entries are not always repeated. Records with an inconclusive call do not appear. Calls of active or inactive are those of the source. Unless noted, the call rests on the fitted dose curve.

Chain of Muscarinic acetylcholine receptor M1 (Homo sapiens) (P11229 whole entry, looked up): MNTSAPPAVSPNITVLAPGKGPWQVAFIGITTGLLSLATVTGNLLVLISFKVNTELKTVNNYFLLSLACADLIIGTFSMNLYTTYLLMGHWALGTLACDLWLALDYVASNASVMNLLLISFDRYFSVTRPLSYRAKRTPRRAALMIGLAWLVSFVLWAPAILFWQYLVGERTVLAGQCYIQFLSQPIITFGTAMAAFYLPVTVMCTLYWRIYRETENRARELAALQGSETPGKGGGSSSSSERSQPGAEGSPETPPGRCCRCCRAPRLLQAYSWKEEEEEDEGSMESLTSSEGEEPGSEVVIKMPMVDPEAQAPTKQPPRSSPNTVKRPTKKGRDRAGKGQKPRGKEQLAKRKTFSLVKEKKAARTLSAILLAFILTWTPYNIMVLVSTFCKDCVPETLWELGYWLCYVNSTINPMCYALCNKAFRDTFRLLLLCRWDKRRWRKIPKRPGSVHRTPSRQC
Chain of KiSS-1 receptor (Homo sapiens) (Q969F8 whole entry, looked up): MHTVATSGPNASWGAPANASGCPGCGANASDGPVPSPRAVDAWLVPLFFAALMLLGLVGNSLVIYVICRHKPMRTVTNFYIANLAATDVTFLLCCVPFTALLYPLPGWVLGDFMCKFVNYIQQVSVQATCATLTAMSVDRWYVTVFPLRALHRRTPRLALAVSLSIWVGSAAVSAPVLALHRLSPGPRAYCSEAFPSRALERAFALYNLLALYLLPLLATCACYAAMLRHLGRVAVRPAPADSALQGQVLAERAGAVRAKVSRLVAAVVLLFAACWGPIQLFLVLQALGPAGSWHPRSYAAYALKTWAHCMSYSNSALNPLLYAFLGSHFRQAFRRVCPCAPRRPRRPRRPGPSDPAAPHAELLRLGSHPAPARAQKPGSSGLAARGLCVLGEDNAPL
Chain of 5-hydroxytryptamine receptor 2A (Homo sapiens) (P28223 whole entry, looked up): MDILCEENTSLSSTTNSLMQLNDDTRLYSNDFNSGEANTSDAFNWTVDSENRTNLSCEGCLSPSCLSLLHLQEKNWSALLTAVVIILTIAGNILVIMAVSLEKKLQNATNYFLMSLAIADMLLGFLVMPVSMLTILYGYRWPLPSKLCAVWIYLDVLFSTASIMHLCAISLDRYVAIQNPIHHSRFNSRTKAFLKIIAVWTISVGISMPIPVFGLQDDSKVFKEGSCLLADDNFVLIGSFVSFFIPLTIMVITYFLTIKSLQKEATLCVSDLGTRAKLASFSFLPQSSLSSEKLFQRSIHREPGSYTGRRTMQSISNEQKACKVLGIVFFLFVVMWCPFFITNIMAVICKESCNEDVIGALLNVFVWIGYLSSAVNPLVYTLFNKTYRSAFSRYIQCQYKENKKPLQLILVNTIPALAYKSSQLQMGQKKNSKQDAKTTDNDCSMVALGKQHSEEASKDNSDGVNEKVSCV
Chain of Gonadotropin-releasing hormone receptor (Homo sapiens) (P30968 whole entry, looked up): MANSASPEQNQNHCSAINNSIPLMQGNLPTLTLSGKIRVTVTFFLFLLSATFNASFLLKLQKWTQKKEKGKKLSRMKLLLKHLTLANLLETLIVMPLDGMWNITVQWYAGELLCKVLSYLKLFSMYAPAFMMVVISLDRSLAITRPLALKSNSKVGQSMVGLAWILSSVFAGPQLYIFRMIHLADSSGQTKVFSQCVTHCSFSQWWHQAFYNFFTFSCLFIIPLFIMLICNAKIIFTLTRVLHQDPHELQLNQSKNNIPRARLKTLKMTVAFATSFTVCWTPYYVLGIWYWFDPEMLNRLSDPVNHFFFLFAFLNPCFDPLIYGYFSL
Chain of Beta-2 adrenergic receptor (Homo sapiens) (P07550 whole entry, looked up): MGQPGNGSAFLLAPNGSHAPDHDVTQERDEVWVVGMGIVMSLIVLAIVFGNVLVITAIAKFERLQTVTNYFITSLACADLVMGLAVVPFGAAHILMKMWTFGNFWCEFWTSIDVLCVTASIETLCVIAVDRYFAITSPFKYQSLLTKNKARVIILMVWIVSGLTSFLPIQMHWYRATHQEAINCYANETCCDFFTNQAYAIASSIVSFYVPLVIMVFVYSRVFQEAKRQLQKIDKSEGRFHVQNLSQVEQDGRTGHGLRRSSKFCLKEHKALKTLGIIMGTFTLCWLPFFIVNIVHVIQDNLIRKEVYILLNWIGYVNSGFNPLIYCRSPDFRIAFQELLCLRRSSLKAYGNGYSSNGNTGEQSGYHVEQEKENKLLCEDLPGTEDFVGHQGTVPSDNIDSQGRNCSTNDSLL
Chain of D(2) dopamine receptor (Homo sapiens) (P14416 whole entry, looked up): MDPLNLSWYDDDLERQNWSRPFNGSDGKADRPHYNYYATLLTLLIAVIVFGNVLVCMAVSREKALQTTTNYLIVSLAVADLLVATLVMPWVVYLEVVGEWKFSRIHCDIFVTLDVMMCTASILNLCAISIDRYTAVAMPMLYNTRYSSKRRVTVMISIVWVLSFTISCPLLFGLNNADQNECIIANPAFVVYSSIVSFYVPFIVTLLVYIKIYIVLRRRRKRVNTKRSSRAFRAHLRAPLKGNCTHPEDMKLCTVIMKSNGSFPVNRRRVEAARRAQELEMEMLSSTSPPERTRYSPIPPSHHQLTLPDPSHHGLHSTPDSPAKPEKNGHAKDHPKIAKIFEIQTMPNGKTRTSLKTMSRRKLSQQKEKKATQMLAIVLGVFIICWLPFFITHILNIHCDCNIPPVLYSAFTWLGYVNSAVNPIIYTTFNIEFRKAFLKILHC

`C=CCCC#N`: the Potency result in assay [1], in assay [2], in [3], in assay [4], in [5] and in assay [6] was “inactive” in each case. For the same compound, the Potency result in [7], in assay [8], in [9], in [10], in assay [11] and in assay [12] was “inactive” each time. Besides, the Potency entry in assay [13], in [14], in assay [15], in [16], in assay [17] and in assay [18] was “inactive” in each case.
As to `Cc1ccc(N)cc1N`, the Potency result in assay [1], in [3], in assay [4], in [5], in assay [7] and in [8] was “inactive” in each case. For the same compound, the Potency entry in assay [9], in [10], in [11], in assay [12], in [14] and in assay [15] was “inactive” throughout. The Potency result in assay [17] and in assay [18] was “inactive” each time. For the same compound, in [2], the Potency was 26.6 µM (active) and 30.6 µM (active).
In the case of `COC(=O)C(Cl)C(=O)OC`, the Potency result in [1], in [2], in assay [3], in assay [4], in [5] and in assay [6] was “inactive” throughout. Further, the Potency result in assay [7], in [8], in [9], in assay [10], in assay [11] and in [12] was “inactive” each time. For the same compound, the Potency result in [13], in [14], in assay [15], in assay [16], in assay [17] and in [18] was “inactive” throughout.
In the case of `CCOC(=O)CC(SP(=S)(OC)OC)C(=O)OCC` (stereo unspecified), the Potency entry in [1], in [3], in assay [4], in assay [5], in assay [6] and in assay [7] was “inactive” throughout. Besides, the Potency result in assay [8], in assay [9], in [10], in assay [11], in [12] and in [13] was “inactive” throughout. The Potency result in assay [14], in assay [15], in [16], in assay [19], in [17] and in [18] was “inactive” throughout. The Potency in assay [2] was 24.3 µM (active).
With `CCOP(=S)(OCC)Oc1cc(C)nc(C(C)C)n1`, the Potency entry in assay [1], in assay [2], in assay [3], in assay [4], in assay [5] and in [6] was “inactive” each time. In addition, the Potency result in [7], in assay [8], in assay [9], in [10], in assay [11] and in assay [13] was “inactive” throughout. Moreover, the Potency entry in assay [15], in [16], in [19], in assay [17] and in assay [18] was “inactive” throughout.
Take `CCOP(=S)(OCC)OP(=S)(OCC)OCC`: the Potency entry in [1], in [2], in [3], in assay [4], in [5] and in [6] was “inactive” in each case. Further, the Potency entry in [7], in assay [8], in assay [9], in assay [10], in assay [11] and in [12] was “inactive” in each case. The Potency entry in assay [13], in assay [14], in assay [15], in [16], in [19] and in [17] was “inactive” each time. Besides, the Potency entry in assay [18] was “inactive”.
Consider `C#CC(C)(C)NC(=O)c1cc(Cl)cc(Cl)c1`, for which the Potency entry in assay [1], in assay [2], in [3], in [4], in assay [5] and in [6] was “inactive” in each case. The Potency entry in assay [7], in [8], in assay [9], in assay [10], in assay [11] and in [12] was “inactive” each time. Besides, the Potency result in assay [13], in assay [14], in assay [15], in assay [16], in assay [17] and in [18] was “inactive” in each case.
As for `O=C(Cl)/C=C/C(=O)Cl`, the Potency entry in [1], in assay [2], in assay [3], in [4], in assay [5] and in [7] was “inactive” in each case. Moreover, the Potency result in assay [8], in assay [9], in assay [10], in assay [11], in [13] and in [14] was “inactive” in each case. Moreover, the Potency entry in assay [15], in assay [16], in assay [17] and in [18] was “inactive” each time. Besides, in assay [12], the Potency is 0.0011 µM (active).
